Source: the antibiotic and cytotoxicity screens of Wong et al. (2023)
About 3,300 (8.5%) of roughly 39,000 compounds were called active. This excerpt belongs to a sample that is enriched for actives.

Test system: HepG2
Assay: cytotoxicity call (relative viability < 0.9)
Conditions: 10 µM

Row | SMILES | cytotoxicity call
1 | COc1cc2c(cc1OC)C1Cc3ccc(OC)c(OC)c3CN1CC2 (stereo not drawn) | inactive
2 | C[C@@H]1CCCCO[C@H](CN(C)CC2CCCCC2)[C@H](C)CN([C@H](C)CO)C(=O)c2cc(NS(=O)(=O)c3ccc(F)cc3)ccc2O1 | inactive
3 | C[C@@H]1CN([C@H](C)CO)C(=O)Cc2cc(NC(=O)Nc3ccc(C(F)(F)F)cc3)ccc2O[C@@H]1CN(C)C(=O)Nc1ccc(F)cc1 | active
4 | NCCCC[C@H](N)C(=O)O | inactive
5 | OC[C@H]1O[C@@H](O)[C@H](O)[C@@H](O)[C@H]1O | inactive
6 | CC(C)[C@@H](CO)N1C(=O)[C@]2(C)[C@H]3C(=O)OCCC/C=C\[C@H]3O[C@]23C=CCN(c2ccc(Cl)cc2)C(=O)[C@@H]13 | inactive
7 | C[C@H]1CCCCO[C@H](CN(C)CC2CC2)[C@@H](C)CN([C@@H](C)CO)C(=O)c2cc(NC(=O)Nc3ccccc3)ccc2O1 | inactive
8 | O=C(C[C@@H]1C[C@H]2c3cc(NC(=O)C4CCOCC4)ccc3O[C@H]2[C@H](CO)O1)NCc1ccc(Cl)cc1 | inactive
9 | C[C@@H]1CN([C@H](C)CO)C(=O)c2cc(NC(=O)Cn3cnnn3)ccc2O[C@H]1CN(C)C(=O)NC1CCCCC1 | inactive
10 | CNC[C@H]1Oc2ccc(NS(=O)(=O)c3cn(C)cn3)cc2CC(=O)N([C@@H](C)CO)C[C@H]1C | inactive
11 | C[C@H]1CN([C@@H](C)CO)C(=O)Cc2cc(NC(=O)Nc3cccc4ccccc34)ccc2O[C@H]1CN(C)S(=O)(=O)c1ccc(F)cc1 | inactive
12 | Cn1cnc(=O)c2ccccc21 | inactive
13 | C[N+](C)(C)CCCCCCNC(=O)[C@@H]1C[C@@H]2C(=O)N[C@@H](CCCC[N+](C)(C)C)C(=O)N2[C@@H]1c1ccc(O)cc1 | inactive
14 | C[C@@H]1CN([C@H](C)CO)C(=O)c2cc(NC(=O)C3CCCCC3)ccc2O[C@@H](C)CCCCO[C@@H]1CN(C)CC1CCCCC1 | active
15 | C[C@@H]1CCCCO[C@H](CN(C)S(C)(=O)=O)[C@@H](C)CN([C@H](C)CO)C(=O)c2cc(NC(=O)Nc3cccc4ccccc34)ccc2O1 | inactive
16 | Cc1noc(C)c1S(=O)(=O)Nc1ccc2c(c1)C(=O)N([C@@H](C)CO)C[C@@H](C)[C@@H](CN(C)Cc1ccc(Oc3ccccc3)cc1)O2 | inactive
17 | CCNC(=O)C[C@H]1CC[C@@H]2[C@H](COC[C@@H](O)CN2C(=O)Nc2c(C)noc2C)O1 | inactive
18 | Cn1nnnc1-c1ccc(N)cc1 | inactive
19 | COc1ccc(NC(=O)N(C)C[C@H]2Oc3c(NS(=O)(=O)c4cn(C)cn4)cccc3C(=O)N([C@H](C)CO)C[C@@H]2C)cc1 | inactive
20 | C[C@@H]1CN([C@@H](C)CO)S(=O)(=O)c2ccc(C#Cc3cccc(F)c3)cc2O[C@@H]1CN(C)S(=O)(=O)c1ccccc1F | inactive
21 | C[C@@H]1CN([C@H](C)CO)C(=O)c2cc(NC(=O)Nc3ccc4c(c3)OCO4)ccc2O[C@@H](C)CCCCO[C@H]1CN(C)S(=O)(=O)c1ccc(Cl)cc1 | active

Row | SMILES | cytotoxicity call
22 | c1ccc2c(CSc3nc4ccccc4s3)cccc2c1 | inactive
23 | O=C(C[C@H]1C[C@@H]2c3cc(NS(=O)(=O)c4ccc(F)cc4)ccc3O[C@@H]2[C@H](CO)O1)NCc1ccc(Oc2ccccc2)cc1 | inactive
24 | CCNC(=O)C[C@@H]1CC[C@@H]2[C@H](COC[C@H](O)CN2S(=O)(=O)c2ccc(Oc3ccccc3)cc2)O1 | inactive
25 | C[C@@H]1CN([C@H](C)CO)C(=O)Cc2cc(NS(=O)(=O)c3ccc(F)cc3)ccc2O[C@H]1CN(C)Cc1ccncc1 | inactive
26 | COC1=C2C[C@@H](C)C[C@H](OC)[C@H](O)[C@@H](C)/C=C(\C)[C@H](OC(N)=O)[C@@H](OC)/C=C\C=C(/C)C(=O)NC(=CC1=O)C2=O | active
27 | COCC(=O)N1C[C@]2(CCN(CC2)C(=O)CN2CCOCC2)c2c([nH]c3cc(ccc23)OC)[C@@H]1CO | inactive
28 | C[C@@H]1CN([C@@H](C)CO)C(=O)c2c(c3ccccc3n2C)-c2ccccc2CO[C@@H]1CN(C)C(=O)N[C@H](C)c1ccccc1 | inactive
29 | C[C@H](CO)N1C[C@H](C)[C@@H](CN(C)C(=O)Nc2ccc3c(c2)OCO3)Oc2ccc(NC(=O)Nc3cccc4ccccc34)cc2CC1=O | inactive
30 | C[C@H](CO)N1C[C@H](C)[C@H](CN(C)C(=O)Nc2ccc(C(F)(F)F)cc2)OCCCC[C@H](C)Oc2ccc(NC(=O)Nc3ccccc3)cc2C1=O | inactive
31 | C[C@@H]1CN([C@H](C)CO)C(=O)c2cc(-c3cncnc3)cnc2O[C@H]1CN(C)C(=O)Nc1ccc2c(c1)OCO2 | inactive
32 | C[C@@H]1CCCCO[C@H](CN(C)Cc2ccc(C(=O)O)cc2)[C@@H](C)CN([C@H](C)CO)C(=O)c2cc(NC(=O)Nc3ccc(F)cc3)ccc2O1 | inactive
33 | N=c1cc(N2CCCCC2)nc(N)n1OS(=O)(=O)O | inactive
34 | C=CCC[C@@H](Cc1ccc(F)cc1)C(=O)OC[C@H](Cc1c[nH]c2ccccc12)NC(=O)[C@@H](CC=C)CC(=O)N(CCO)Cc1ccccc1 | inactive
35 | COc1ccc(NC(=O)N(C)C[C@@H]2Oc3ccc(NC(=O)C4CC4)cc3CC(=O)N([C@@H](C)CO)C[C@H]2C)cc1 | inactive
36 | C[C@@H]1CN([C@@H](C)CO)C(=O)c2cc(NC(=O)CCCCCC(=O)Nc3ccccc3N)ccc2O[C@H]1CN(C)Cc1ccccc1 | active
37 | CNC[C@@H]1CC[C@@H](N)[C@@H](O[C@H]2[C@H](O)[C@@H](O[C@H]3OC[C@](C)(O)[C@H](NC)[C@H]3O)[C@H](N)C[C@@H]2N)O1 | inactive
38 | C[C@@H]1CN([C@H](C)CO)C(=O)c2cc(NC(=O)Nc3ccc(C(F)(F)F)cc3)ccc2O[C@H]1CN(C)Cc1ccc(C(=O)Nc2ccccc2N)cc1 | inactive
39 | C[C@@H]1CCCCO[C@H](CN(C)C(=O)NC2CCCCC2)[C@H](C)CN([C@H](C)CO)C(=O)c2cc(NS(=O)(=O)c3ccc(F)cc3)ccc2O1 | active
40 | COc1ccc(S(=O)(=O)Nc2ccc3c(c2)CC(=O)N([C@H](C)CO)C[C@H](C)[C@H](CN(C)S(=O)(=O)c2ccc(OC)cc2)O3)cc1 | inactive
41 | C[C@@H]1CN([C@@H](C)CO)C(=O)Cc2cc(NC(=O)CCCN(C)C)ccc2O[C@H]1CN(C)S(=O)(=O)c1ccc(Cl)cc1 | inactive
42 | C[C@H](CO)N1C[C@H](C)[C@@H](CN(C)S(=O)(=O)c2cn(C)cn2)Oc2cc(C#Cc3ccc(F)cc3)ccc2S1(=O)=O | inactive

Row | SMILES | cytotoxicity call
43 | Cc1noc(C)c1NC(=O)N(C)C[C@H]1OCCCC[C@@H](C)Oc2ccc(NS(=O)(=O)c3ccc(F)cc3)cc2C(=O)N([C@@H](C)CO)C[C@H]1C | inactive
44 | C[C@H](CO)N1C[C@H](C)[C@H](CN(C)S(=O)(=O)c2cccs2)OCCCC[C@H](C)Oc2ccc(NC(=O)CCC(F)(F)F)cc2C1=O | inactive
45 | CC(=O)OC1CCC2(C)C(CCC3(C)C2CCC24OC(=O)C5(CCC(C)C(C)C52)CCC34C)C1(C)C (stereo not drawn) | inactive
46 | C[C@@H]1CCCCO[C@H](CN(C)S(=O)(=O)c2ccc(Cl)cc2)[C@@H](C)CN([C@H](C)CO)C(=O)c2cc(NC(=O)Nc3ccc(F)cc3)ccc2O1 | inactive
47 | C[C@@H]1CN([C@@H](C)CO)C(=O)c2c(c3ccccc3n2C)-c2ccccc2CO[C@@H]1CN(C)Cc1ccc(Cl)c(Cl)c1 | inactive
48 | O.O=C(O)C1C(O)CCC2CN3CCc4c([nH]c5ccccc45)C3CC21 (stereo not drawn) | inactive
49 | C[C@@H]1CN([C@@H](C)CO)C(=O)c2cc(NC(=O)CCCN(C)C)ccc2O[C@@H](C)CCCCO[C@@H]1CN(C)C | inactive
50 | C[C@H]1CN([C@@H](C)CO)C(=O)c2cccc(NC(=O)Nc3ccc(C(F)(F)F)cc3)c2O[C@H]1CN(C)Cc1ccc(-c2ccccc2)cc1 | inactive
51 | Nc1ncnc2c1ncn2[C@H]1O[C@@H](CO)[C@H](O)[C@@H]1S | inactive
52 | C[C@@H]1CN([C@@H](C)CO)C(=O)c2cc(NC(=O)NC3CCCCC3)ccc2O[C@@H](C)CCCCO[C@H]1CN(C)Cc1ccc(Cl)c(Cl)c1 | active
53 | C[C@@H]1CN([C@@H](C)CO)C(=O)Cc2cc(NC(=O)Cn3cnnn3)ccc2O[C@@H]1CN(C)S(=O)(=O)c1cn(C)cn1 | inactive
54 | C[C@@H]1CCCCO[C@@H](CN(C)S(=O)(=O)c2ccc(Cl)cc2)[C@@H](C)CN([C@@H](C)CO)C(=O)c2cc(NS(=O)(=O)c3ccccc3)ccc2O1 | inactive
55 | COc1ccc(NC(=O)N(C)C[C@H]2OCCCC[C@H](C)Oc3ccc(NC(=O)NC(C)C)cc3C(=O)N([C@@H](C)CO)C[C@@H]2C)cc1 | inactive
56 | C[C@@H]1CN([C@H](C)CO)C(=O)c2cccc(NC(=O)Nc3ccc4c(c3)OCO4)c2O[C@@H]1CN(C)Cc1ccc(Oc2ccccc2)cc1 | inactive
57 | CCCCCCc1ccc(O)cc1O [listing 1 of 2 here] | inactive
58 | COc1ccc(S(=O)(=O)Nc2ccc3c(c2)C(=O)N([C@H](C)CO)C[C@H](C)[C@@H](CN(C)C(=O)Nc2cccc4ccccc24)OCCCC[C@H](C)O3)cc1 | active
59 | CCCCCCc1ccc(O)cc1O [listing 2 of 2 here] | active
60 | O=C(O)Cn1nnc(-c2ccccc2)n1 | inactive
61 | C[C@@H]1CN([C@@H](C)CO)C(=O)Cc2cc(NC(=O)Nc3ccc(C(F)(F)F)cc3)ccc2O[C@H]1CN(C)C(=O)Nc1ccc2c(c1)OCO2 | inactive
62 | C[C@@H]1CN([C@@H](C)CO)C(=O)c2cc(NS(=O)(=O)c3ccccc3)ccc2O[C@@H](C)CCCCO[C@@H]1CN(C)C(=O)Nc1cccc2ccccc12 | inactive
63 | CC(C)NC(=O)Nc1ccc2c(c1)C(=O)N([C@@H](C)CO)C[C@H](C)[C@H](CN(C)Cc1ccc(C(F)(F)F)cc1)OCCCC[C@H](C)O2 | inactive
